Inhibition data for 38 molecules are collected here from PubChem BioAssay AID624481 (The Scripps Research Institute Molecular Screening Center, 2012).

A number with no mark means an inactive call. The source made the active and inactive calls. Cut-off read from the data, not from the text of the source: active = inhibition above about 50%; inactive = the rest.

A word on the inhibition: it is the drop in the measured response relative to a control, in per cent.

Chain of Prolyl endopeptidase-like (Mus musculus) (Q8C167 whole entry, looked up): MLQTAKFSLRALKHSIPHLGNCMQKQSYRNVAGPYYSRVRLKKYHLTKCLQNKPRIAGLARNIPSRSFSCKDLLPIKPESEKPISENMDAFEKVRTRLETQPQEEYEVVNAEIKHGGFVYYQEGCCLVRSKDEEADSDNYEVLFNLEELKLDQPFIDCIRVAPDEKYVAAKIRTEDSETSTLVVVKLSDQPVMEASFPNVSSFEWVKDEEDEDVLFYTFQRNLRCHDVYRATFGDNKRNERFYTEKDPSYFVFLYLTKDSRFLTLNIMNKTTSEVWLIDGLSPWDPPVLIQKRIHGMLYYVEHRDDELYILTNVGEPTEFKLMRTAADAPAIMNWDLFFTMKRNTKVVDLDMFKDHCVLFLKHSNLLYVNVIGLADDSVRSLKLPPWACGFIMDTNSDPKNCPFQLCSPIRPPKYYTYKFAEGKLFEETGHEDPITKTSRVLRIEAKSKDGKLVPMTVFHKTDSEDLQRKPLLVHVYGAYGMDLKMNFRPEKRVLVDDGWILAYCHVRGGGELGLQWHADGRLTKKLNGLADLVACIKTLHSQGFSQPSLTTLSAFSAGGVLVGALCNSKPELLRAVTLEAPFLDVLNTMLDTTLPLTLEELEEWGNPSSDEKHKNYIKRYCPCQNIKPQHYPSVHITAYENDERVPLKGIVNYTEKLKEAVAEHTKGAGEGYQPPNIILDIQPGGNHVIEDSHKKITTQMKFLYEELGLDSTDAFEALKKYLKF

This assay addresses Prolyl endopeptidase-like (Mus musculus) (UniProt Q8C167). Description: mouse PREPL enzyme inhibition by screening hits – biochemical, gel-based competitive ABPP, fluorescence, HTS hits, PREPL inhibitor project (AID 624481). As to conditions: purified mouse PREPL, at 20 µM, active compounds read high.
Regarding `CC1CC(C)CN(C(=O)c2ccc3c(c2NCCO)C(=O)c2ccccc2C3=O)C1` (stereo not drawn), the inhibition is 7%. Turning to `CCCOc1ccccc1-n1sc2c(c1=S)-c1cc(OC)cc3c1N(C(=O)C3=O)C2(C)C`, the inhibition was -26%. As for `CN(CC(=O)Nc1ccccc1Cl)C(=O)c1cccc(S(=O)(=O)N2CCN(Cc3ccccc3)CC2)c1`, the figure is -6%; as for `COc1ccc(C)cc1Nc1n[n+](-c2ccccc2)c(-c2ccc(N(C)C)cc2)s1`, -72%; as for `CC[C@@H](C)[C@@H]1CN([C@@H](CN2CCC[C@H]2CN2C(N)=NC[C@H]2C(C)C)C(C)C)C(=N)N1CCCC1CCCC1`, -53%. The result for `Cc1ccc(C)c(-c2nn(-c3cc(N4CCN(CCO)CC4)ccc3[N+](=O)[O-])c(=O)c3ccccc23)c1` reads 7%; that for `O=C(C1=C[C@@H](c2ccc(C(F)(F)F)cc2)C[C@@H](OCCCCO)O1)N1CCN(Cc2ccccc2)CC1`, -70%; that for `COc1ccc2cc1Oc1ccc(cc1)CC1c3c(cc(OC)c4c3Oc3cc5c(cc3O4)CCNC5C2)CCN1C` (stereo not drawn), -113%. The result for `Nc1c(Cl)ncnc1NN=Cc1ccc2ccccc2n1` reads -48%; that for `Cc1cc2cc(CNC(=O)c3ccc(Br)o3)ccc2n1C`, 38%. Regarding `COc1ccc2nc3cc(Cl)ccc3c(Nc3cc(CN4CCCC4)c(O)c(CN4CCCC4)c3)c2n1`, the inhibition is -45%. The result for `O=C(COc1ccccc1Cl)Nc1ccc(N2CCN(C(=O)c3ccccc3)CC2)cc1` reads -61%. As for `CNCCC(Oc1ccc(C(F)(F)F)cc1)c1ccccc1` (stereo not drawn), the figure is -58%. As for `CN(C)c1ccc(N=C/C=C2\N(C)c3ccccc3C2(C)C)cc1`, the figure is -78%; as for `Nc1c(C(=O)c2cccs2)sc2nsc(SCCN3CCCCC3)c12`, -18%; as for `C#CCOCCOCCOCCNc1nc(N2CCN(C(=O)CCCCCCCCCCNC(=O)Cn3cc(CCCCCN)nn3)CC2)nc(N2CCN(C(=O)CCCCCCCCCCNC(=O)[C@H](CO)n3cc(CCCSC)nn3)CC2)n1`, 31%. As for `Nc1cc([N+](=O)[O-])cc2oc(-c3ccccc3)cc12`, the inhibition was -25%. The result for `COc1ccc2cc1Oc1ccc(cc1)C[C@H]1c3cc(c(OC)cc3CCN1C)Oc1c(O)c(OC)cc3c1[C@H](C2)N(C)CC3` reads 0%; that for `Cc1cc(NN=Cc2ccc(O)cc2)c2cccc(C)c2n1`, 1%; that for `CC(=O)N1CCN(c2ccc(NCc3ccc(-c4cccc(Cl)c4)o3)cc2)CC1`, 39%. The result for `CCCCCCCCCCCCCCCC[N+](C)(C)CCN(Cc1ccc(OC)cc1)c1ncccn1` reads 81% (active); that for `CNc1oc(-c2ccccc2Cl)nc1P(=O)(c1ccccc1)c1ccccc1`, 10%. The result for `Cc1c(CN(C)C)c2c(n1Cc1ccccc1)C(=O)c1ccc(Br)cc1-2` reads -33%; that for `COc1ccc2c(CC(=O)Nc3ccc(N4CCOCC4)cc3)coc2c1`, -44%. On to `Cc1cccn2c(=O)c3cc(C(=O)NCCc4ccccc4)c(=N)n(CCCn4ccnc4)c3nc12`, for which the inhibition was -33%.

Consider `Oc1c(CN2CCCCC2)cc(COCc2ccccc2)c2cccnc12`, for which the inhibition was 92% (active). Turning to `C[C@H](CO)N1C[C@H](C)[C@H](CN(C)Cc2ccccc2)Oc2c(NC(=O)Nc3ccc(F)cc3)cccc2C1=O`, the inhibition is -56%.

As for `COc1cc2nc(Nc3ccc(C)c(C)c3)nc(N)c2cc1OC`, the inhibition is 0%.

As to `O=C(Nc1ccc2c(c1)OCCO2)c1cccc2nc3ccccc3nc12`, the inhibition is -12%. As for `Nc1nc(-c2ccccc2)c(N=Nc2ccccc2Cl)s1`, the figure is -9%; as for `C[N+](C)(CCCCCC[N+](C)(C)CCCN1C(=O)c2cccc3cccc(c23)C1=O)CCCN1C(=O)c2cccc3cccc(c23)C1=O`, -29%; as for `CC(=O)N1CCN(c2ccc(OC[C@H]3CO[C@](Cn4ccnc4)(c4ccc(Cl)cc4Cl)O3)cc2)CC1`, -188%. As for `CCC(CO)[n+]1c(C)cc(/C=C2\Sc3ccccc3N2Cc2ccccc2)cc1C` (stereo not drawn), the figure is -20%; as for `CCN1CCCC1CNC(=O)c1ccc2c(c1)NC(=O)/C(=C\c1ccc(OC)c(OC)c1)S2` (stereo not drawn), 3%; as for `COc1ccc(C2CC(c3cccc(Cl)c3)n3nc(N)nc3N2)cc1` (stereo not drawn), -29%. Consider `Cc1cc(/C=C2\SC(=Nc3ccc(F)cc3)NC2=O)c(C)n1-c1ccc(S(N)(=O)=O)cc1`, for which the inhibition is 28%. Consider `COc1cccc(C2CC(c3ccc(C)cc3)Nc3nc(N)nn32)c1` (stereo not drawn), for which the inhibition was -27%. The result for `O=C(c1cc([N+](=O)[O-])ccc1Cl)N1CCN(c2ccc([N+](=O)[O-])cc2)CC1` reads -51%.
